The source of these data is the supplement of paper PMC10105736.

Unmarked numbers belong to inactive results.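 Rule for the calls: active = MAPPIT score above the 99th percentile of random reference set scores in the same batch; inactive = at or below it.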

What all share (assay): MAPPIT interaction score (arbitrary units); higher = stronger binary interaction signal, active = hit call of the paper
Test [1] has as its target CG13476. As to conditions: MAPPIT configuration: N-N; pair source set: Lit-BS-16.
Test [2] concerns the target CG9795. As to conditions: MAPPIT configuration: N-N; pair source set: Curagen_high_conf.
The target in test [3] is CG12576. As to conditions: MAPPIT configuration: N-C; pair source set: screen_4.
Test [4] has as its target CG13887. To be noted: MAPPIT configuration: N-C; pair source set: screen_3.
For test [5], the target named is CG6845. As to conditions: MAPPIT configuration: N-C; pair source set: screen_4.
For test [6], the target named is Tim17b2. To be noted: MAPPIT configuration: N-C; pair source set: screen_4.
Test [7] has as its target CG12768. To be noted: MAPPIT configuration: N-N; pair source set: Curagen_low_conf.
The target in test [8] is CG8281. To be noted: MAPPIT configuration: N-N; pair source set: screen_1.
Test [9] has as its target CG12863. As to conditions: MAPPIT configuration: N-N; pair source set: Curagen_high_conf.
Test [10] concerns the target CG12963. To be noted: MAPPIT configuration: N-N; pair source set: Curagen_high_conf.
For test [11], the target named is CG13069. As to conditions: pair source set: RRS.
The target of test [12] is DCTN1-p150. As to conditions: MAPPIT configuration: N-N; pair source set: Lit-BM-16.
In test [13] the target is ctp. To be noted: pair source set: Lit-BM-16.
In test [14] the target is CG1316. As to conditions: MAPPIT configuration: N-N; pair source set: Curagen_high_conf.
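Note: HEK293T cells with Epo stimulation, STAT-responsive firefly luciferase reporter, fold induction versus unstimulated cells divided by the larger fold induction of two negative controls lacking either bait or prey.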

B1: Nin (protein)
chain: MEVSADPYEQKLYQMFRSCETQCGLLDEKSLLKLCSLLELRDQGSALIASLGGSHQLGVSFGQFKEALLNFLGSEFDGNTSSGFIERSLVITDEPLNNTYIESPPESSDREVSPKLVVGTKKYGRRSRPQQGIYELSVTDSDNTDEDQLQQQQNQRSLNGCDELGVQVQRSSSQSDLPGSRRLRSVHTSGSKLKRCASLPARRKMNSNTTGATTSPTAAAKLKQLSIQSQAQHSSSVESLDTVTPQQLETISVHSIMEAWELASIPNTRNLLHVLGFDEEEEVNLQQLTKALEEELRGIDGDHEQSNMLRALAALQATELGNYRLAYRQQHEENLKLRADNKAANQRVALLAVEVDERHASLEDNSKKQVQQLEQRHASMVREITLRMTNDRDHWTSMTGKLEAQLKSLEQEEIRLRTELELVRTENTELESEQQKAHIQITELLEQNIKLNQELAQTSSSIGGTPEHSPLRPRRHSEDKEEEMLQLMEKLAALQMENAQLRDKTDELTIEIESLNVELIRSKTKAKKQEKQEKQEDQESAATATKRRGDSPSKTHLTEESPRLGKQRKCTEGEQSDASNSGDWLALNSELQRSQSQDEELTSLRQRVAELEEELKAAKEGRSLTPESRSKELETSLEQMQRAYEDCEDYWQTKLSEERQLFEKERQIYEDEQHESDKKFTELMEKVREYEEQFSKDGRLSPIDERDMLEQQYSELEAEAAQLRSSSIQMLEEKAQEISSLQSEIEDLRQRLGESVEILTGACELTSESVAQLSAEAGKSPASSPISYLWLQSTIQEPAKSLADSKDEATASAIELLGGSPSHKTASRNNLTTSETSIFSTTPFESSQSGPSPTNSGNSNAYGANPGPAPISKPKRSQSPQQAAASEGEIADCETSSTASGKSFESNSKTSCLSHEKCSSPSALKEELKRLKFFELSLKEQIKDLSLQRDGLVMELQQLQEARPVLEKAYARTTHPTLQQRLNQLELRNRHLQNVIKQQQHYTESLMQQSWRQHQVELNDLHSRIETQGVLLADQTQRLQSADILVKDLYVENSHLTATVQRLEQQRARVNLIHQQQQQQRLVGGGLPGMP
Turning to B1, the MAPPIT interaction score was 0.125 in test [1] and 4.19 (active) in test [2].

B2: Tsf2 (protein)
chain: MASSLVFVALVGALCFTLANAQHHYDEHKTTRMVWCTKSQAEQYKCQNLTVAIERDRALFDEVFLNLTCFMAYSADECIHHIDREKAHITTLDAGDVFTAGRYNSLIPIMQEKLEGGFADYQSVAVIKKGSLPDLNNLRDMRNKRVCFPWVGSLAGWIVPIHTLQREGGMEVVDCNNQVKTAASYFNNSCAVYSLSDKHNPIGDNSDKLCTLCTGKIPGGRCSSADPYFGYEGAFKCLLEKGDVAFLRHSTVNEMLQTTEFKNIAPDTFELLCRDGRRASINDYRQCNWGQVPADAIVTSSARSFSDRKQYQQFLKRIAELYSDGTRDDQSRQGGQSFNSRNNINDQNAYGQFDNNDPYRTQNQYDQYRSERLDSSFAEERNQQDGTNTSILYEKFRIFESKRYGKPNLLFQDSSRALTVIPEDDQSFTKYLGPAINFIYGIRECPVPAMTLCVTSENELDKCIKMRTALKAHLLKPELICKKMHSHINCMQFIEAGKADISVFDAGDVYTGGLNYDLVPFMSEVYNLGEPEYYVVAVAKEDDPDTELTYLKGKNTCHTGINTAAGWTYPMALFISNGWIRPYGCDSVRAAAEYFTKSCVPGAISNEYNTGVPYDSMCDLCHGTSYRYCRRDASEEYYGHTGAFRCLVEGGGHVAFMKHTTVMESTGGKRKEWWARNALNDDFELLCTDGTRAEIQDYKRCNLGKVKANAVVTRGGVNYNETQMNAYINLLTYAQQLYGRKEVDAFSFSMFSSPIGHYDLIFQDATRQLQVIPPNKRRYDAYLGSDFMRARRITDCYAGASQLALSVGLLLVGSLVAML
B2: the MAPPIT interaction score is 0.0626 in [3], -0.181 in test [4], 0.127 in [5] and 0.851 in [6].

B3: dod (protein)
chain: MPDAEQLPDGWEKRTSRSTGMSYYLNMYTKESQWDQPTEPAKKAGGGSAGGGDAPDEVHCLHLLVKHKGSRRPSSWREANITRTKEEAQLLLEVYRNKIVQQEATFDELARSYSDCSSAKRGGDLGKFGRGQMQAAFEDAAFKLNVNQLSGIVDSDSGLHIILRKA
Take B3: the figures for the MAPPIT interaction score in test [7] and in test [8] were 0.142 and -0.114, respectively.

B4: Rab26 (protein)
chain: MASTAVGLGGGEGDPGAGGPPAGSAHPDDASSMSDDVFEDAETTQARIEELRRRPFGDGSYNPPAAPASVSASITTTTTQQQQQHHNPSHHHQSSHHQPSHHHHHHHHSQLSLTGSHHYHDDAIMAPVQRSATGYPGYRPSREAMQMYAYGTDDYDDDYNDGWRSYRYDEVDMHPAPSNAHQQPFDDTVNHKTILLGDSGVGKTSFLVKYNTGEFRLGSFSATVGIALTNKVVVVDGTRVKLQIWDTAGQERFRSVTHAYYRDAHALLLLYDVTNKTTYDNIRAWLGEIREYAQEDVVIVLIGNKADCSGSERQVKREDGERLGREHNVPFMETSAKTGLNVELSFTAVARQLKSRGYEHGDDGKFNVHDFVRDNTKARSVCAQCRNM
Regarding B4, the MAPPIT interaction score in [9] was 1.43.

B5: csw (protein)
chain: MSSRRWFHPTISGIEAEKLLQEQGFDGSFLARLSSSNPGAFTLSVRRGNEVTHIKIQNNGDFFDLYGGEKFATLPELVQYYMENGELKEKNGQAIELKQPLICAEPTTERWFHGNLSGKEAEKLILERGKNGSFLVRESQSKPGDFVLSVRTDDKVTHVMIRWQDKKYDVGGGESFGTLSELIDHYKRNPMVETCGTVVHLRQPFNATRITAAGINARVEQLVKGGFWEEFESLQQDSRDTFSRNEGYKQENRLKNRYRNILPYDHTRVKLLDVEHSVAGAEYINANYIRLPTDGDLYNMSSSSESLNSSVPSCPACTAAQTQRNCSNCQLQNKTCVQCAVKSAILPYSNCATCSRKSDSLSKHKRSESSASSSPSSGSGSGPGSSGTSGVSSVNGPGTPTNLTSGTAGCLVGLLKRHSNDSSGAVSISMAEREREREREMFKTYIATQGCLLTQQVNTVTDFWNMVWQENTRVIVMTTKEYERGKEKCARYWPDEGRSEQFGHARIQCVSENSTSDYTLREFLVSWRDQPARRIFHYHFQVWPDHGVPADPGCVLNFLQDVNTRQSHLAQAGEKPGPICVHCSAGIGRTGTFIVIDMILDQIVRNGLDTEIDIQRTIQMVRSQRSGLVQTEAQYKFVYYAVQHYIQTLIARKRAEEQSLQVGREYTNIKYTGEIGNDSQRSPLPPAISSISLVPSKTPLTPTSADLGTGMGLSMGVGMGVGNKHASKQQPPLPVVNCNNNNNGIGNSGCSNGGGSSTTSSSNGSSNGNINALLGGIGLGLGGNMRKSNFYSDSLKQQQQREEQAPAGAGKMQQPAPPLRPRPGILKLLTSPVIFQQNSKTFPKT
Consider B5, for which the MAPPIT interaction score in test [10] was -0.144.

B6: sw (protein)
chain: MDRKAELERKKAKLAALREEKDRRRREKEIKDMEEAAGRIGGGAGIDKDQRKDLDEMLSSLGVAPVSEVLSSLSSVNSMTSDNSNTQTPDASLQATVNGQSGGKKQPLNLSVYNVQATNIPPKETLVYTKQTQTTSTGGGNGDVLSCHSSPLSGYMEDWWRPRKAHATDYYDEYNLNPGLEWEDEFTDDEESSLQNLGNGFTSKLPPGYLTHGLPTVKDVAPAITPLEIKKETEVKKEVNELSEEQKQMIILSENFQRFVVRAGRVIERALSENVDIYTDYIGGGDSEEANDERSHARLSLNRVFYDERWSKNRCITSMDWSTHFPELVVGSYHNNEESPNEPDGVVMVWNTKFKKSTPEDVFHCQSAVMSTCFAKFNPNLILGGTYSGQIVLWDNRVQKRTPIQRTPLSAAAHTHPVYCLQMVGTQNAHNVISISSDGKLCSWSLDMLSQPQDTLELQQRQSKAIAITSMAFPANEINSLVMGSEDGYVYSASRHGLRSGVNEVYERHLGPITGISTHYNQLSPDFGHLFLTSSIDWTIKLWSLKDTKPLYSFEDNSDYVMDVAWSPVHPALFAAVDGSGRLDLWNLNQDTEVPTASIVVAGAPALNRVSWTPSGLHVCIGDEAGKLYVYDVAENLAQPSRDEWSRFNTHLSEIKMNQSDEV
Regarding B6, the MAPPIT interaction score in test [11] (MAPPIT configuration: N-C) was -0.364; in test [11] (MAPPIT configuration: N-N), 0.421; in [12], 1.87; in test [13] (MAPPIT configuration: N-C), 1.37; in [13] (MAPPIT configuration: N-N), 1.75.

B7: poly (protein)
chain: MATSVLLACGLNEQKLPGFVHISEESNVDASFLISCVLGQRLRISNAGTLLVCLQHHYQHYFNAGMRLGYNTNIFQGKTLGVIDVLSDMAGEGLASKWLTNTEGQTLTDQLVEDIRAQVERNYASRNSYTVLIDNLSILFNLGASKLQVQQFCQDLAALGKEREKLTVITKLSNSDIYQLTDNNVAKLGQVRIQVLRLKSGVFREVDGKLLIERVLDEGNYACEETRKEVLYKVNDRNVKVFAPGEIGVKV
As to B7, the MAPPIT interaction score in test [14] is 0.569.
